# Among all 5,500 compounds or so, about 2,000 (36%) were called active. Another 18% or so got no clear call; they are omitted. The list shows a part of the results. Values without a mark were called inactive. Rule as the data show it: active = normalized growth mostly below about 0.91 (no sharp cut-off); inconclusive = no clear call, values can overlap the other calls; inactive = mostly above about 0.92.
# Test: chemical genetic growth profiling, strain panel (AID 1159580);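 also: tested at 20 µM; growth read once vehicle control cultures reached saturation at 30 °C; 1 = growth at the plate median or of vehicle wells; lower values mean less growth of the strain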
# Settings: growth OD
smiles,measurement,setting,value
Nc1c2ccccc2nc2ccccc12,normalized growth,"S. cerevisiae deletion strains, locus YJR075W, strain HOC1, stronger effect = lower value",0.646 (active)
same,normalized growth,"S. cerevisiae deletion strains, locus YKL009W, strain mrt4, stronger effect = lower value",0.909
same,normalized growth,"S. cerevisiae deletion strains, locus YKL068W, stronger effect = lower value",0.988
same,normalized growth,"S. cerevisiae deletion strains, locus YKL085W, strain MDH1 (second series), stronger effect = lower value",0.872 (active)
same,normalized growth,"S. cerevisiae deletion strains, locus YKL085W, strain MDH1, stronger effect = lower value",0.872 (active)
same,normalized growth,"S. cerevisiae deletion strains, locus YKL160W, strain elf1, stronger effect = lower value",0.562 (active)
same,normalized growth,"S. cerevisiae deletion strains, locus YKL190W, strain CNB1, stronger effect = lower value",0.64 (active)
same,normalized growth,"S. cerevisiae deletion strains, locus YKR001C, strain vps1, stronger effect = lower value",0.481 (active)
same,normalized growth,"S. cerevisiae deletion strains, locus YKR026C, strain gcn3, stronger effect = lower value",0.968
same,normalized growth,"S. cerevisiae deletion strains, locus YKR091W, strain srl3, stronger effect = lower value",0.925 (active)
same,normalized growth,"S. cerevisiae deletion strains, locus YLL001W, strain dnm1, stronger effect = lower value",0.476 (active)
same,normalized growth,"S. cerevisiae deletion strains, locus YLL026W, stronger effect = lower value",0.555 (active)
same,normalized growth,"S. cerevisiae deletion strains, locus YLL041C, strain sdh2, stronger effect = lower value",0.784 (active)
same,normalized growth,"S. cerevisiae deletion strains, locus YLR027C, strain aat2, stronger effect = lower value",0.453 (active)
same,normalized growth,"S. cerevisiae deletion strains, locus YLR039C, strain RIC1, stronger effect = lower value",0.99
same,normalized growth,"S. cerevisiae deletion strains, locus YLR058C, strain SHM2, stronger effect = lower value",0.613 (active)
same,normalized growth,"S. cerevisiae deletion strains, locus YLR102C, strain apc9, stronger effect = lower value",0.823 (active)
same,normalized growth,"S. cerevisiae deletion strains, locus YLR113W, strain HOG1, stronger effect = lower value",0.979
same,normalized growth,"S. cerevisiae deletion strains, locus YLR221C, strain rsa3, stronger effect = lower value",0.516 (active)
same,normalized growth,"S. cerevisiae deletion strains, locus YLR258W, strain gsy2, stronger effect = lower value",0.53 (active)
same,normalized growth,"S. cerevisiae deletion strains, locus YLR262C, strain YPT6 (second series), stronger effect = lower value",0.843 (active)
same,normalized growth,"S. cerevisiae deletion strains, locus YLR262C, strain YPT6, stronger effect = lower value",0.915
same,normalized growth,"S. cerevisiae deletion strains, locus YLR268W, strain sec22, stronger effect = lower value",0.515 (active)
same,normalized growth,"S. cerevisiae deletion strains, locus YLR320W, strain mms22, stronger effect = lower value",0.565 (active)
same,normalized growth,"S. cerevisiae deletion strains, locus YLR330W, strain CHS5, stronger effect = lower value",0.886 (active)
same,normalized growth,"S. cerevisiae deletion strains, locus YLR342W, strain FKS1 (second series), stronger effect = lower value",0.713 (active)
same,normalized growth,"S. cerevisiae deletion strains, locus YLR342W, strain FKS1, stronger effect = lower value",0.792 (active)
same,normalized growth,"S. cerevisiae deletion strains, locus YLR357W, strain rsc2, stronger effect = lower value",1.2 [resistant] (active)
same,normalized growth,"S. cerevisiae deletion strains, locus YLR370C, strain arc18, stronger effect = lower value",0.7 (active)
same,normalized growth,"S. cerevisiae deletion strains, locus YLR371W, strain rom2, stronger effect = lower value",0.948
same,normalized growth,"S. cerevisiae deletion strains, locus YLR384C, strain iki3, stronger effect = lower value",0.853 (active)
same,normalized growth,"S. cerevisiae deletion strains, locus YLR418C, strain cdc73, stronger effect = lower value",0.689 (active)
same,normalized growth,"S. cerevisiae deletion strains, locus YML016C, strain PPZ1, stronger effect = lower value",0.847 (active)
same,normalized growth,"S. cerevisiae deletion strains, locus YML032C, strain rad52, stronger effect = lower value",0.314 (active)
same,normalized growth,"S. cerevisiae deletion strains, locus YML120C, strain ndi1, stronger effect = lower value",0.582 (active)
same,normalized growth,"S. cerevisiae deletion strains, locus YML124C, strain tub3, stronger effect = lower value",0.743 (active)
same,normalized growth,"S. cerevisiae deletion strains, locus YMR058W, strain fet3, stronger effect = lower value",0.639 (active)
same,normalized growth,"S. cerevisiae deletion strains, locus YMR078C, strain ctf18, stronger effect = lower value",0.763 (active)
same,normalized growth,"S. cerevisiae deletion strains, locus YMR125W, strain sto1, stronger effect = lower value",0.919
same,normalized growth,"S. cerevisiae deletion strains, locus YMR129W, stronger effect = lower value",0.693 (active)
same,normalized growth,"S. cerevisiae deletion strains, locus YMR205C, strain PFK2, stronger effect = lower value",0.634 (active)
same,normalized growth,"S. cerevisiae deletion strains, locus YMR223W, strain ubp8, stronger effect = lower value",0.557 (active)
same,normalized growth,"S. cerevisiae deletion strains, locus YMR231W, strain pep5, stronger effect = lower value",0.985
same,normalized growth,"S. cerevisiae deletion strains, locus YMR263W, strain SAP30, stronger effect = lower value",0.767 (active)
same,normalized growth,"S. cerevisiae deletion strains, locus YMR307W, strain GAS1, stronger effect = lower value",1.13
same,normalized growth,"S. cerevisiae deletion strains, locus YNL067W, strain RPL9B, stronger effect = lower value",0.606 (active)
same,normalized growth,"S. cerevisiae deletion strains, locus YNL071W, strain lat1, stronger effect = lower value",0.977
same,normalized growth,"S. cerevisiae deletion strains, locus YNL128W, strain TEP1, stronger effect = lower value",0.733 (active)
same,normalized growth,"S. cerevisiae deletion strains, locus YNL153C, strain GIM3, stronger effect = lower value",0.713 (active)
same,normalized growth,"S. cerevisiae deletion strains, locus YNL183C, strain NPR1, stronger effect = lower value",0.771 (active)
same,normalized growth,"S. cerevisiae deletion strains, locus YNL209W, strain ssb2, stronger effect = lower value",0.663 (active)
same,normalized growth,"S. cerevisiae deletion strains, locus YNL233W, strain BNI4, stronger effect = lower value",0.74 (active)
same,normalized growth,"S. cerevisiae deletion strains, locus YNL248C, strain rpa49, stronger effect = lower value",0.445 (active)
same,normalized growth,"S. cerevisiae deletion strains, locus YNL250W, strain rad50, stronger effect = lower value",0.78 (active)
same,normalized growth,"S. cerevisiae deletion strains, locus YNL271C, strain bni1, stronger effect = lower value",0.87 (active)
same,normalized growth,"S. cerevisiae deletion strains, locus YNL298W, strain CLA4, stronger effect = lower value",0.847 (active)
same,normalized growth,"S. cerevisiae deletion strains, locus YNL307C, strain MCK1, stronger effect = lower value",0.715 (active)
same,normalized growth,"S. cerevisiae deletion strains, locus YNL322C, strain KRE1 (second series), stronger effect = lower value",0.981
same,normalized growth,"S. cerevisiae deletion strains, locus YNL322C, strain KRE1, stronger effect = lower value",0.698 (active)
same,normalized growth,"S. cerevisiae deletion strains, locus YNR049C, strain mso1, stronger effect = lower value",0.672 (active)
same,normalized growth,"S. cerevisiae deletion strains, locus YNR052C, strain pop2, stronger effect = lower value",0.778 (active)
same,normalized growth,"S. cerevisiae deletion strains, locus YOL006C, strain TOP1, stronger effect = lower value",0.67
same,normalized growth,"S. cerevisiae deletion strains, locus YOL012C, strain htz1",2.35 [resistant] (active)
same,normalized growth,"S. cerevisiae deletion strains, locus YOL147C, strain pex11, stronger effect = lower value",0.661 (active)
same,normalized growth,"S. cerevisiae deletion strains, locus YOR001W, strain rrp6, stronger effect = lower value",0.309 (active)
same,normalized growth,"S. cerevisiae deletion strains, locus YOR061W, strain CKA2, stronger effect = lower value",0.824 (active)
same,normalized growth,"S. cerevisiae deletion strains, locus YOR069W, strain VPS5, stronger effect = lower value",0.811 (active)
same,normalized growth,"S. cerevisiae deletion strains, locus YOR070C, strain gyp1, stronger effect = lower value",0.625 (active)
same,normalized growth,"S. cerevisiae deletion strains, locus YOR080W, strain dia2, stronger effect = lower value",0.783 (active)
same,normalized growth,"S. cerevisiae deletion strains, locus YOR083W, strain WHI5, stronger effect = lower value",0.501 (active)
same,normalized growth,"S. cerevisiae deletion strains, locus YOR106W, strain vam3, stronger effect = lower value",0.445 (active)
same,normalized growth,"S. cerevisiae deletion strains, locus YOR136W, strain idh2, stronger effect = lower value",0.805 (active)
same,normalized growth,"S. cerevisiae deletion strains, locus YOR144C, strain elg1, stronger effect = lower value",0.752 (active)
same,normalized growth,"S. cerevisiae deletion strains, locus YOR184W, strain ser1, stronger effect = lower value",0.41 (active)
same,normalized growth,"S. cerevisiae deletion strains, locus YOR231W, strain MKK1, stronger effect = lower value",0.67 (active)
same,normalized growth,"S. cerevisiae deletion strains, locus YOR265W, strain rbl2, stronger effect = lower value",0.706 (active)
same,normalized growth,"S. cerevisiae deletion strains, locus YOR270C, strain vph1, stronger effect = lower value",0.599 (active)
same,normalized growth,"S. cerevisiae deletion strains, locus YOR290C, strain snf2, stronger effect = lower value",0.371 (active)
same,normalized growth,"S. cerevisiae deletion strains, locus YOR316C, strain cot1, stronger effect = lower value",0.808 (active)
same,normalized growth,"S. cerevisiae deletion strains, locus YPL051W, strain arl3, stronger effect = lower value",0.696 (active)
same,normalized growth,"S. cerevisiae deletion strains, locus YPL055C, strain LGE1, stronger effect = lower value",0.659 (active)
same,normalized growth,"S. cerevisiae deletion strains, locus YPL078C, strain atp4, stronger effect = lower value",0.674 (active)
same,normalized growth,"S. cerevisiae deletion strains, locus YPL106C, strain sse1, stronger effect = lower value",0.781 (active)
same,normalized growth,"S. cerevisiae deletion strains, locus YPL240C, strain hsp82, stronger effect = lower value",0.8 (active)
same,normalized growth,"S. cerevisiae deletion strains, locus YPL241C, strain CIN2, stronger effect = lower value",0.837 (active)
same,normalized growth,"S. cerevisiae deletion strains, locus YPL256C, strain CLN2, stronger effect = lower value",0.778 (active)
same,normalized growth,"S. cerevisiae deletion strains, locus YPR119W, strain clb2, stronger effect = lower value",0.862 (active)
same,normalized growth,"S. cerevisiae deletion strains, locus YPR141C, strain kar3, stronger effect = lower value",1.02
same,normalized growth,"S. cerevisiae deletion strains, locus YPR163C, strain tif3, stronger effect = lower value",0.974
same,normalized growth,"S. cerevisiae deletion strains, locus YPR167C, strain met16, stronger effect = lower value",0.758 (active)
same,normalized growth,"S. cerevisiae deletion strains, strain wtn01, stronger effect = lower value",0.42 (active)
same,normalized growth,"S. cerevisiae strains, strain wild type, stronger effect = lower value",0.601 (active)

# Source: PubChem BioAssay AID1159580 (chemical genetic matrix, 2015)
